The panel holds about 79,000 compounds, 15% with a hit somewhere; the sample as a whole holds those more often. Rule as the data show it: active = growth inhibition above about 70%; inactive = the rest.
Tests used:
[1] = NCI Yeast Anticancer Drug Screen. Data for the rad50 strain (AID 155);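 also: 0% = growth of vehicle-only cultures of the same strain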; conditions: S. cerevisiae rad50 strain growth inhibition; at 50.0 µM; stronger effect = higher value
In short: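 Growth of the mutant yeast was measured after compound exposure and referenced to vehicle-treated cultures.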

[2] = NCI Yeast Anticancer Drug Screen. Data for the mec2-1 strain (AID 157); conditions: S. cerevisiae mec2-1 strain, at 50.0 µM, stronger effect = higher value
In short: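 Growth inhibition is read against vehicle-treated controls after compound exposure of the mec2-1 yeast strain, which is defective in DNA damage repair or cell cycle control.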

[3] = NCI Yeast Anticancer Drug Screen. Data for the sgs1 mgt1 strain (AID 161);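 also: 0% = growth of cultures given vehicle only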; conditions: S. cerevisiae sgs1 mgt1 strain, at 50.0 µM, stronger effect = higher value
In short: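 This yeast growth screen uses a strain with defined DNA-repair lesions; compound-treated growth is compared with vehicle-treated growth.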

[4] = NCI Yeast Anticancer Drug Screen. Data for the cln2 rad14 strain (AID 165);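 also: 0% = growth equal to vehicle treated cultures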; conditions: S. cerevisiae cln2 rad14 strain, at 50.0 µM, stronger effect = higher value
In short: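 Growth inhibition, relative to vehicle-treated controls, is the read-out. The test organism is a yeast strain with defined genetic alterations, cln2 rad14.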

[5] = NCI Yeast Anticancer Drug Screen. Data for the bub3 strain (AID 167); conditions: S. cerevisiae bub3 mutant strain, at 50.0 µM, stronger effect = higher value
In short: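 Whole-cell yeast assay. The mutant strain was incubated with compounds, and growth inhibition was determined by comparison with vehicle-treated cells.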

[6] = NCI Yeast Anticancer Drug Screen. Data for the mlh1 rad18 strain (AID 175); conditions: S. cerevisiae mlh1 rad18 strain growth inhibition; at 50.0 µM; stronger effect = higher value
In short: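 Cells of a genetically altered yeast strain, deficient in DNA damage repair, were treated with compound. Their growth was then compared with that of vehicle-treated cultures to give inhibition.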

Measured: growth inhibition

O=C1OC2CC3CC2C1C3C(=O)N1CCCCC1 (centres undefined)
inactive: [1] 11.5% | [2] -1.6% | [3] -8.15% | [4] -33% | [5] -9.65% | [6] -5.4%

CCC12CCCN(Cc3ccccc3)C1c1c([nH]c3ccccc13)C(C(=O)OC)C2 (centres undefined)
inactive: [1] 11.8% | [2] -2.25% | [3] 17.6% | [4] 13.7% | [5] -0.25% | [6] 2.3%

CCNc1ncnc2c1cnn2C
inactive: [1] 0.45% | [2] -1.45% | [3] 2.45% | [4] -36% | [5] -2.8% | [6] -8.4%

CCOC(=O)C(CC(c1ccc2c(c1)OCO2)C(C(=O)OCC)[N+](=O)[O-])C(=O)OCC (centres undefined)
inactive: [1] 61.2% | [2] 23.9% | [3] 58.6% | [4] 27.3% | [5] 15.6% | [6] 39.3%

CC(C)S(=O)(=O)c1s[nH]c(=O)c1-c1ccccc1
inactive: [1] -14.9% | [2] -0.1% | [3] 12.2% | [4] 5.75% | [5] -4.15% | [6] -1.2%

Cc1ccc(C(=O)OC2CCCC2)cc1
inactive: [1] 7.85% | [2] -0.7% | [3] 0.85% | [4] -7.7% | [5] -15.7% | [6] 4.1%

NC(=S)N/N=C1\C(=O)NC(=O)C1c1ccccc1 (centres undefined)
inactive: [1] 4.75% | [2] 1.4% | [3] 3.45% | [4] 0.45% | [5] 15.6% | [6] 6.95%

COC1/C=C\OC2(C)Oc3c(C)c(O)c4c(O)c(c(CN(C)C)c(O)c4c3C2=O)NC(=O)/C(C)=C\C=C/C(C)C(O)C(C)C(O)C(C)C(OC(C)=O)C1C (centres undefined)
inactive: [1] 50.5% | [2] -3.1% | [3] -16.7% | [4] 28.2% | [5] -29.9% | [6] -6.45%

CC1(C)C/C(=C/c2ccccc2)C(=O)O1
inactive: [1] -14.6% | [2] -6.95% | [3] -3.45% | [4] -31.5% | [5] -4.05% | [6] -19.3%

Cc1cc(C)c(C(=O)c2ccccc2C(=O)O)c(C)c1
inactive: [1] 0.05% | [2] 11.1% | [3] 3.05% | [4] -89% | [5] 24.5% | [6] -12%

NC(=S)NNCC(=O)CC(O)(C(F)(F)F)C(F)(F)Cl (centres undefined)
inactive: [1] -21.2% | [2] -6.95% | [3] -21.6% | [4] -21.9% | [5] 21.4% | [6] -0.65%

COC(=O)c1nn(-c2ccccc2)c(=O)cc1N=[N+]=[N-]
inactive: [1] -31% | [2] -5.2% | [3] -39.2% | [4] -12.8% | [5] -14.2% | [6] -54.4%

O=[N+]([O-])c1ccc(-c2ccc(-c3ccccc3)cc2)cc1
inactive: [1] -1.8% | [2] -12.7% | [3] 5.35% | [4] -15.4% | [5] -10.7% | [6] -3.6%

CCCCCCCCCCCCCCCCCC(=O)Oc1c(C(C)CC)cc([N+](=O)[O-])cc1[N+](=O)[O-] (centres undefined)
inactive: [1] 13.2% | [2] 25% | [3] 46.2% | [4] 2.85% | [5] 10.1% | [6] 53.9%

O=C1C2C3CCC(C3)C2C(=O)C2C3CCC(C3)C12 (centres undefined)
inactive: [1] -1.6% | [2] -12.7% | [3] -9.95% | [4] -8.45% | [5] 8.75% | [6] 6.65%

CCOC(=O)c1ccc(/C(C)=N/NC(N)=S)cc1
inactive: [1] 7.35% | [2] 3.8% | [3] 21% | [4] 15.4% | [5] 5.35% | [6] -9.5%

Cc1cccc(C(=O)O)c1N
inactive: [1] 9.7% | [2] -5.25% | [3] -10.6% | [4] 9.95% | [5] -33.6% | [6] 13.4%

CC[N+](C)(CC)c1cccc(OC(=O)N2CCCCC2)c1
inactive: [1] 7.8% | [2] 3.45% | [3] 16.4% | [4] 0.2% | [5] -4.75% | [6] -16.9%

CN(C)S(=O)(=O)c1cccc([N+](=O)[O-])c1
inactive: [1] 17.5% | [2] 7.5% | [3] 18.1% | [4] 8.5% | [5] -6.3% | [6] 8.8%

Cc1ccc(N=Nc2sc(N)nc2-c2ccc(Cl)cc2)cc1
inactive: [1] 28.6% | [2] -2.55% | [3] 35.6% | [4] 39.6% | [5] 17.1% | [6] 62.9%

Nc1c(S(=O)(=O)O)ccc2c1C(=O)c1ccccc1C2=O
inactive: [1] 27.9% | [2] 24.2% | [3] 34% | [4] 6.5% | [5] 49.1% | [6] 16.4%

N#CC(c1ccccc1)N(C(N)=O)c1ccccc1 (centres undefined)
inactive: [1] -3.15% | [2] 8.5% | [3] 8.05% | [4] -2.85% | [5] 6.4% | [6] 4.2%

[O-][N+](CCO)(CCO)Cc1ccccc1
inactive: [1] 14.1% | [2] 1.05% | [3] 19.8% | [4] 6.2% | [5] 9.65% | [6] 26.6%

C=CCNC(=S)NC=C(C(N)=O)C(N)=O
inactive: [1] -25.9% | [2] -33% | [3] -22.5% | [4] -19.5% | [5] -4.9% | [6] -19.9%

CC1(C)C2CCC(CN)C1C2 (centres undefined)
inactive: [1] -11.4% | [2] -44.6% | [3] -1.7% | [4] 13.3% | [5] -20.1% | [6] -15.6%

C[N+]1(C)N=C([O-])N(c2ccccc2F)C1=O
inactive: [1] 7.15% | [2] -7.35% | [3] 2.7% | [4] -17.1% | [5] -2.15% | [6] -0.7%

[O-][n+]1onc2c1/C(=N/O)CCC2
inactive: [1] -17.2% | [2] 4.6% | [3] -14.3% | [4] -2.3% | [5] -4.1% | [6] 11.7%

N#Cc1c(CC(=O)O)cc(=O)n2c1[nH]c1ccccc12
inactive: [1] -13.9% | [2] -12.9% | [3] -1.9% | [4] 13.4% | [5] -11.9% | [6] -10.3%

O=C(O)c1c[nH]c(=O)[nH]c1=O
inactive: [1] 1.25% | [2] -5.4% | [3] 1.25% | [4] -5.55% | [5] 0.65% | [6] -7.5%

N#CC(C(=N/NC(N)=S)/C(=N\NC(N)=S)C(C#N)c1ccccc1)c1ccccc1 (centres undefined)
inactive: [1] -34.5% | [2] -5.35% | [3] -30.8% | [4] -8.25% | [5] -14.2% | [6] -15.7%

O=C1CCCCC1N1CCCCC1 (centres undefined)
inactive: [1] -4.95% | [2] -14.7% | [3] 10.8% | [4] 2.65% | [5] -1.3% | [6] 0%

O=C1/C(=C\c2ccccc2)Cc2cc3c(cc21)OCO3
inactive: [1] 6.1% | [2] 1.85% | [3] -3.55% | [4] -15.9% | [5] 8.95% | [6] -6.45%

CC1(c2ccccc2)OCC(c2ccccc2)O1 (centres undefined)
inactive: [1] -9.2% | [2] -23.2% | [3] -7% | [4] -22% | [5] 12.7% | [6] 10.3%

CCOC(=O)CC(C)(O)c1ccccc1 (centres undefined)
inactive: [1] -12.2% | [2] -0.55% | [3] 23.4% | [4] -17.4% | [5] 12.3% | [6] 0.15%

c1ccc(CC2CCCC(Cc3ccccc3)N2)cc1 (centres undefined)
inactive: [1] -1.25% | [2] -16.4% | [3] -5.55% | [4] -49.3% | [5] 16.1% | [6] 5.1%

C=CCOC(C)n1c(C)cc(=O)n(C(C)OCC=C)c1=O (centres undefined)
inactive: [1] -56.6% | [2] -26.8% | [3] -46.6% | [4] -38.5% | [5] -44.9% | [6] -29.8%

NC(CS(N)(=O)=O)C(=O)O (centres undefined)
inactive: [1] -6.3% | [2] -3.75% | [3] -1.05% | [4] -51.5% | [5] -3.2% | [6] 2.8%

N#CN1CC[C@@H]2CC3(CCC2C1)OCCO3 (some centres undefined)
inactive: [1] 17.6% | [2] 4.3% | [3] 0.3% | [4] -4.45% | [5] -18.4% | [6] 1.5%

O=C(Nc1cccc([N+](=O)[O-])c1)Nc1ccccc1F
inactive: [1] 11.7% | [2] 10% | [3] 14.1% | [4] 10.5% | [5] 19.2% | [6] 9.55%

— PubChem BioAssay (NCI)
